# Rows were chosen to be rich in hits. Some 10% of all compounds tested hit in one or more screens of this group.
# G9a block: inhibitors of human histone lysine methyltransferase G9a. Q96KQ7. G9a H3K9 monomethylation, AlphaScreen, 2 h. Potency, µM (highest dose often 102 µM), most hits filed as inhibitors. 350,000 compounds, 8.8% hits. AID 504332; further: nearly all actives have a fitted effect of over 75% in size
#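 Compounds were preincubated with 20 nM G9a for 15 min, after which biotinylated H3K9 peptide (500 nM) and SAM (20 uM) started a 2 h room-temperature reaction. Monomethylated product was quantified by antibody-based AlphaScreen chemiluminescence.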
# BAZ2B block: blocks human BAZ2B. Q9UIF8. AlphaScreen BAZ2B-H3K14Ac peptide displacement. Potency, µM (titrated, usually from 114 µM), usual class: inhibitors. 360,000 compounds, 4.4% hits. AID 504333; further: nearly all actives have a fitted effect of over 60% in size
#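 Multi-concentration screen (max 110 uM) measuring displacement of acetylated histone H3 peptide from BAZ2B by AlphaScreen, using 50 nM protein, 50 nM peptide and 10 ug/mL streptavidin donor plus Ni-chelate acceptor beads.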
# GLS inhibitor: inhibitors of human glutaminase (GLS); GLS enzymatic activity, qHTS titration; Potency, µM (doses to about 45.5 µM), actives largely listed as inhibitors; 410,000 compounds, 0.21% hits; AID 624170
#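 hKGA in 45 mM KH2PO4 (pH 8.2), 0.02% Tween-20 with compound, then 1mM L-Glutamine (stock as added) plus glutamate oxidase/HRP/Amplex red coupling mix. Fluorescence read initially and after 30 min at RT; signal change reflects glutamate formation.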
# JMJD2A Tudor: inhibitors of human JMJD2A Tudor domain | Potency, µM (series often up to 114 µM), usual class: inhibitors | AlphaScreen JMJD2A-Tudor / H3K4me3 peptide binding | 390,000 compounds, 4.4% hits | O75164; further: nearly all actives have a fitted effect of over 50% in size
# Target sequence (O75164 whole entry, looked up, the tested form may be a part): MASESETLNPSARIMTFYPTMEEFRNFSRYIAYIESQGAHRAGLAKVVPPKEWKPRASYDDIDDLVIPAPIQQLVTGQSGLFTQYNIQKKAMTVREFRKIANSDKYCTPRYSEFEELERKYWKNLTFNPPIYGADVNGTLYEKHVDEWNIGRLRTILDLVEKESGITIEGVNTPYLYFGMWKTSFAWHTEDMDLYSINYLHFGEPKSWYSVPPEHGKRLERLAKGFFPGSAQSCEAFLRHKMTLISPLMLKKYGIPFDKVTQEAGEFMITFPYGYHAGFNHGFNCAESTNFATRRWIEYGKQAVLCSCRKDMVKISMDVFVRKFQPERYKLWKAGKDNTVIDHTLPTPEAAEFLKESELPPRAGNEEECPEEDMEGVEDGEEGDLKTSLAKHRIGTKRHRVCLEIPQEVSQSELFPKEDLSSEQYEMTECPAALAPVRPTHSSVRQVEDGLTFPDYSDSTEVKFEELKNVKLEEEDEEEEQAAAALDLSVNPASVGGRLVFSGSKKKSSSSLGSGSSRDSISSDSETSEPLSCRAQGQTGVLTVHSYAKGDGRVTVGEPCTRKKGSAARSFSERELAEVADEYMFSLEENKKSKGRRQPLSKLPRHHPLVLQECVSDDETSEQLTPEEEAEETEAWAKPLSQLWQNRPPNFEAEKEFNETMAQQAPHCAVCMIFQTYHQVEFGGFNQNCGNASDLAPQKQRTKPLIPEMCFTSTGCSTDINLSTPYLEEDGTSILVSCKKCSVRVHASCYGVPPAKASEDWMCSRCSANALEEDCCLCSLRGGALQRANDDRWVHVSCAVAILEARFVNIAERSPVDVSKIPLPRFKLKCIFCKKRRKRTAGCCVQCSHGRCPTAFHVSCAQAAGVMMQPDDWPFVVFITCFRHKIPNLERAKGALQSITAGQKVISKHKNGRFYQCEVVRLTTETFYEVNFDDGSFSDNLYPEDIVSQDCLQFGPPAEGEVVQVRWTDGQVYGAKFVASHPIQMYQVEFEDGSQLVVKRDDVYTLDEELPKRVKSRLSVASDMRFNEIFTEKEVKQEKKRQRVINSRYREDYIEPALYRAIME
# HP1b chromo inh: inhibitors of HP1-beta chromodomain binding to methylated histone tails | Potency, µM (titrated, usually from 114 µM), usual class: inhibitors | AlphaScreen HP1-beta / biotin-H3K9me3 peptide binding | 390,000 compounds, 0.56% hits | P83916; further: nearly all actives have a fitted effect of over 70% in size
#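 Compound inhibition of the preformed complex between 50 nM HP1-beta and 50 nM biotinylated H3K9me3 peptide was read by AlphaScreen. Buffer was PBS pH 7.4 with 0.01% Tween-20. Incubations ran 30 min at room temperature, with 10 ug/mL donor/acceptor beads.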
# A number is an active result; . = inactive; ? = inconclusive; / = no result shown; ! = repeats disagree; [ ] = remark or other dose. The call rests on the fitted dose curve; in most records, active means well fitted curve in the direction sought with a large enough effect; inconclusive means small, poorly fitted or top-dose-only effect, or another doubt; inactive means no such curve, though single readings can be large; an effect the other way counts as inactive or inconclusive.
SMILES,G9a block,BAZ2B block,GLS inhibitor,JMJD2A Tudor,HP1b chromo inh
O=C(NCC1CCCO1)C(=O)N/N=C/c1ccc(O)c(Cl)c1 (centres undefined),.,.,.,.,.
Nc1cc2c(cc1N)-c1ccccc1C2,/,/,.,8.91µM,.
CCCN(CC(=O)Nc1ccccc1OC)Cc1c(O)ccc2ccccc12,3.5µM,?,.,56µM,?
CO/N=C(/C(=O)N[C@H]1C(=O)N2C(C(=O)O)=C(COC(C)=O)CSC12)c1csc(N)n1 (some centres undefined),.[2.33 µM],/,/,/,/
Cc1ccc2c(c1)NC(=O)C(CC(=O)NC1CCCCC1C)O2 (centres undefined),45µM,.,.,.,.
Cc1cccc(Nc2nc(-c3cccs3)cs2)n1,8.9µM,.,.,.,.
COc1cccc2sc(=NC(=O)CCS(=O)(=O)c3ccc(C)cc3)n(C)c12,.,.,.,.,.
Cc1ccc2nc(-c3ccc(NC(=O)CSCC(=O)O)cc3)sc2c1,.[12.7 µM],.,.,.,.
Brc1ccc(-c2csc(N/N=C/c3ccco3)n2)cc1,?,8.9µM,.,.,.
O=C(Nc1nnc(-c2ccco2)s1)C1CC1,50µM,?,.,?,.
COc1ccc(Nc2nnc(SCC(=O)NC3CCS(=O)(=O)C3)s2)cc1 (centres undefined),14µM,.,.,.,.
C#CCN(C(=O)c1ccc(OC2CCN(C(=O)CCOC)CC2)cc1)C1CCCCC1,.,.,.,.,.
O=C1CCCC(=O)C1CS(=O)(=O)c1ccccc1,3.16µM,.,.,.,.
O=[N+]([O-])c1ccc(C(O)CN2CCOCC2)cc1 (centres undefined),.,.,.,.,.
O=C(NC(=S)Nc1ccccc1N1CCCCC1)c1ccccc1,32µM,?,.,?,.
CCOCCCNC(=O)C(c1ccc(OC)cc1)N(Cc1ccc2c(c1)OCO2)C(=O)CNC(C)=O (centres undefined),.,.,.,.,.
CCn1c(-c2ccc(N(C)C)cc2)nc2ccccc21,79.4µM,50.1µM,.,.,.
C[C@H](CO)N1C[C@H](C)[C@@H](CN(C)CC2CCCCC2)Oc2c(NC(=O)Cc3ccccc3)cccc2C1=O,/,/,.,56µM,.
O=C(C1=C(Nc2ccccc2)c2ccccc2S(=O)(=O)N1)c1ccccc1,25.1µM,.,.,?,?
COc1cccc(N2C(=O)CC(Nc3ccc(N4CCOCC4)cc3)C2=O)c1 (centres undefined),.,.,.,?,.
Cc1ccc(NC(C)C(=O)N/N=C/c2ccc([N+](=O)[O-])s2)cc1 (centres undefined),?,.,.,.,.
CCOCCCNC(=O)Cn1nc(CC)n2c(cc3c(OC)cccc32)c1=O,.,.,.,.,.
N/C(=N\OC(=O)COc1ccc(Br)cc1Cl)c1ccccn1,?,.,.,79µM,.
COc1ccc(Cn2nnnc2C(c2cc3cc(C)ccc3[nH]c2=O)N2CCN(C)CC2)cc1 (centres undefined),.,.,.,.,.
CC1CCCCC1NC(=O)CC1Oc2ccccc2NC1=O (centres undefined),.,.,.,.,.
SMILES,G9a block,BAZ2B block,GLS inhibitor,JMJD2A Tudor,HP1b chromo inh
O=C1N/C(=C/c2cccs2)C(=O)N1Cc1ccccc1F,.,.,.,.,.
Cc1ccc(CNC(=O)CN2c3cccc4cccc(c34)S2(=O)=O)cc1,.,.,.,.,.
C/C(=N\NC(=O)CSc1nc2nc(C)cc(C)n2n1)c1ccccc1,.,.,.,.,.
Cc1cc2ncn(CC(C)C)c2cc1C,.[12.7 µM],.,.,.,.
O=C(O)CCCN1C(=O)/C(=C\c2ccccc2OCc2ccccc2)SC1=S,39.8µM,50.1µM,.,56.2µM,?
COc1cc2c(cc1OC)C(=Cc1ccc(N(C)C)cc1)C=C2,/,/,.,10µM,10µM
COCCNC(=O)C1(C)CCCN(C(=O)Cc2ccc3ccccc3c2)C1 (centres undefined),/,/,.,/,/
N=c1c2c(ncn1CCN1CCOCC1)Oc1ccc3ccccc3c1C2c1ccccc1 (centres undefined),?,.,/,.,.
COc1cc2[nH]c(=S)nc(NCc3cccs3)c2cc1OC,28µM,.,.,.,.
COc1cc2[nH]c(=S)nc(NCCC(C)C)c2cc1OC,18µM,?,.,25µM,.
CCC(C)Sc1ccc(-c2nc3ccc(C)cn3c2NCc2ccccc2)cc1OC (centres undefined),.[2.33 µM],?,.,?,.
CN(C)C(=O)c1ccc(NC(=O)COC(=O)C2CCN(S(=O)(=O)c3ccc4c(c3)OCCO4)CC2)cc1,40µM,.,.,.,.
O=C(O)CN1C(=O)/C(=C\c2cc(Br)ccc2OCc2ccc(Cl)cc2)SC1=S,14.1µM,50.1µM,.,56.2µM,.
COc1cc(/C=C2\CC/C(=C\c3ccc(OCCO)c(OC)c3)C2=O)ccc1OCCO,45µM,.,.,.,.
Cc1cn2c(=O)cc(COC(=O)COc3ccc(C)c(C)c3)nc2s1,?,.,.,.,.
C=CCn1c(SCC(=O)c2ccc(Br)cc2)nnc1C(CC(C)C)NC(=O)c1cccs1 (centres undefined),50µM,.,.,.,.
CN(/C(=N/S(=O)(=O)c1cccs1)c1ccccc1)c1ccccc1,.,.,.,.,.
OC(CN1CCOCC1)c1ccc(F)cc1 (centres undefined),.,50µM,.,20µM,?
Cc1nc(NC(=O)CCc2ccccc2)sc1C,10µM,?,.,.,?
CCC1(c2ccccc2)NC(=S)N(c2cccc(C)c2C)N1 (centres undefined),32µM,.,.,.,.
Cc1ccc(Cl)cc1N1CCN(C2(c3ccccc3)C(=O)c3ccccc3C2=O)CC1,?,?,.,?,.
CC(=O)N1CCN(C(=O)c2oc3ccccc3c2C)CC1,.,.,.,.,.
O=C(Nc1ccc(CN2CCOCC2)cc1)c1ccc(-c2cc(Cl)ccc2Cl)o1,.,.,.,.,.
CCCCNC(=O)C[C@@H]1C[C@@]2(C(=O)OCC)CCCC=C2N(Cc2ccco2)C1=O,/,/,.,/,/
CCOC(=O)Cc1csc(NC(=O)CCSc2ccccc2)n1,50.1µM,.,.,.,.
SMILES,G9a block,BAZ2B block,GLS inhibitor,JMJD2A Tudor,HP1b chromo inh
COc1ccc(C2CC3(CC(C)(C)NC(SC)=N3)Oc3cc(O)cc(C)c32)cc1 (centres undefined),?,.,.,79µM,.
Cc1cc(C)c2nc(N(CCCN(C)C)C(=O)c3ccc(S(=O)(=O)N4CC(C)OC(C)C4)cc3)sc2c1 (centres undefined),?,.,.,.,.
Cc1ccc(NC(=O)c2ccc(S(=O)(=O)Nc3c(C)n(C)n(-c4ccccc4)c3=O)cc2)nc1,.[0.501 µM],.,.,.,.
Cc1cc(-n2nc3ccccc3n2)c(O)c([N+](=O)[O-])c1,79µM,.,.,.,.
COc1ccc(-c2noc(CCC(=O)NCc3cccnc3)n2)cc1OC,70.8µM,.,.,.,.
CCOC(=O)N1CCN(C(=O)CSc2nnc(C3COc4ccccc4O3)o2)CC1 (centres undefined),?,.,.,.,.
O=C(CN1CCN(c2ncc(C(F)(F)F)cc2Cl)CC1)N1CCN(c2ncc(C(F)(F)F)cc2Cl)CC1,50µM,.,.,.,.
CCN(CC)CCN(C(=O)c1ccc2c(c1)CCCC2)c1nc2ccc(C)cc2s1,?,.,.,?,.
COc1ccc(CNC(=O)C2=CC(c3cccc(OC)c3)=NS(=O)(=O)N2C)cc1,.,.,.,?,.
Cc1ccc(N2CC(C(N)=O)CC2=O)cc1 (centres undefined),.[12.7 µM],.,.,.,.
CC(Cc1ccccc1)NC(=O)CN1C(=O)c2ccccc2S1(=O)=O (centres undefined),.,.,.,.,.
Cc1cccc(-n2c(O)c(C=NCc3ccccn3)c3ccccc3c2=O)c1,.,?,.,.,.
CC(C)CN=Cc1c(O)c([N+](=O)[O-])cc2oc3c(c12)CCCC3,.,?,.,.,.
O=C(CCC(=O)CCN1CCCCC1)CCN1CCCCC1,12.6µM,.,.,.,?

# Screening results deposited in PubChem by National Center for Advancing Translational Sciences (NCATS).
